RmlCD inh 1536 – inhibitors of Mycobacterium tuberculosis RmlC and RmlD coupled enzymes; P9WH09+P9WH11; RmlC+RmlD coupled enzyme assay, percent inhibition; primary screen in compound mixtures; inhibition, % at 3.6 µM; 160,000 compounds, 0.03% hits; in the data active means inhibition mostly above about 34%, no sharp cut-off
Target sequence (P9WH09 whole entry, looked up): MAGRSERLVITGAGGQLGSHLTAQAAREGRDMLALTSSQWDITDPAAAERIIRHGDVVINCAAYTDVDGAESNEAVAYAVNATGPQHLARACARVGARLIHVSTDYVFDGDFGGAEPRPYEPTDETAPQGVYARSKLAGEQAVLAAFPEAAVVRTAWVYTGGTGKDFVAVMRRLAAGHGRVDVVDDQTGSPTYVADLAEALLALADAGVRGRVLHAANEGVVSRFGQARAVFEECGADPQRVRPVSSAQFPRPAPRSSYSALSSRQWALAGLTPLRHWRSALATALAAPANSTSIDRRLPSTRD
Target sequence (P9WH11 whole entry, looked up): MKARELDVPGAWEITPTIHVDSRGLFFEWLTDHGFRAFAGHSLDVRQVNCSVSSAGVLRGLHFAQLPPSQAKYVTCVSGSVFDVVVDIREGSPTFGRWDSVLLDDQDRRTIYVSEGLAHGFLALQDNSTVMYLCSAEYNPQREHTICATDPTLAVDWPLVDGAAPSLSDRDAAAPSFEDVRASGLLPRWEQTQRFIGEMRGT
YopH PTP inh – YopH (Yersinia) phosphatase inhibition | fluorescence Ex485/Em525 | inhibition, % (concentration not given with the values) | 140,000 compounds, 0.16% hits | AID 898; in the data active means inhibition above about 50%
Each line names hits and unclear results; the compound was inactive in the other large screens. The full list was thinned out, with hits kept by preference.

Cc1ccc(N2C(=O)[C@@H]3[C@H](C2=O)C2c4ccccc4C=CN2[C@@H]3C(=O)c2ccco2)c(C)c1 (some centres not stated)	YopH PTP inh 95 (no result: RmlCD inh 1536)
CC(C)CC(O)C1CCN(C(=O)CCc2nnc(-c3ccccc3)o2)CC1 (configuration not stated)	none (no result: YopH PTP inh)
CN1CCN(CCC(=O)Nc2cccc(Br)c2)CC1	none (no result: YopH PTP inh)
c1ccc(-c2cn3c(n2)SCC3)cc1	none (no result: RmlCD inh 1536)
CCn1cc(C(=S)N2CCC(C(N)=O)CC2)c2ccccc21	none (no result: YopH PTP inh)
COC(=O)Cc1c(C)c2ccc(OC(=O)c3ccco3)cc2oc1=O	RmlCD inh 1536 83.0
O=c1cc(CN2CCN(c3ccccc3F)CC2)c2cc(O)c(-c3ccccc3)cc2o1	YopH PTP inh 61 (no result: RmlCD inh 1536)
CCN1C(=O)N(c2cccc3ccccc23)C(C)=CC1(C)C	none (no result: RmlCD inh 1536)
O=C(O)CCCNc1cc(N2CCC3(CC2)OCCO3)c2noc3c2c1C(=O)c1ccccc1-3	none
O=C(CNC1CCN(Cc2ccccc2)CC1)Nc1ccc(S(=O)(=O)N2CCCCC2)cc1	none (no result: YopH PTP inh)
O=C(CN1C(=O)C2C3CC(C(Br)C3Br)C2C1=O)Nc1ccc(C(=O)O)cc1 (configuration not stated)	none (no result: YopH PTP inh)
CC(C)Cn1c(N)c(-c2nc(C(C)C)c(C(=O)c3ccccc3F)s2)c(=O)n(C)c1=O	none (no result: YopH PTP inh)
CCCOc1ccc(CCC(=O)N/N=C/c2ccncc2)cc1	none (no result: YopH PTP inh)
COc1ccccc1C(=O)N/C(=C\c1ccc2c(c1)OCO2)C(=O)NCCc1nc2ccccc2[nH]1	none
CCO/C=C1\C(=O)N(c2ccccc2)C(=O)c2ccccc21	YopH PTP inh 89.1
Cc1noc(NC(=O)c2cccc(Cl)c2Cl)c1C#N	none (no result: YopH PTP inh)
CCOP(=O)(OCC)C(NC(=O)Nc1ccc(Cl)cc1)C(=O)N(CC)CC (configuration not stated)	none
COCCn1c(=N)c(C(=O)NCCc2ccccc2)cc2c(=O)n3cccc(C)c3nc21	none (no result: RmlCD inh 1536)
CCOC(=O)c1nc(C)n(-c2ccc([N+](=O)[O-])cc2)n1	none (no result: YopH PTP inh)
CCC(=O)Oc1ccc2oc(=O)cc(C)c2c1	none
CCOC(=O)c1cnc(SCCN2CCOCC2)nc1N	none (no result: YopH PTP inh)
COCCCn1c(N)c(C(=O)OCCOC)c2nc3ccccc3nc21	YopH PTP inh 50.6 (no result: RmlCD inh 1536)
COc1ccc2c(c1)CCc1cc(C(=O)N3CCN(c4ccc(N5CCOCC5)nn4)CC3)sc1-2	YopH PTP inh 76
N#Cc1c(N)n(CCNC(=O)c2ccccc2)c2nc3ccccc3nc12	none (no result: RmlCD inh 1536)
Cn1c(COc2ccccc2)nnc1SCc1nc2ccccc2[nH]1	YopH PTP inh 70.7
COCCNC(=O)CSC1=N/C(=C/c2ccc(Cl)c(Cl)c2)C(=O)N1c1ccccc1F	none
O=C1c2ccccc2C(=O)c2c1cccc2-n1nnc2ccccc21	none (no result: YopH PTP inh)
COc1ccc(CNC(=O)CNC(=O)c2c(C)nn(C)c2Cl)cc1	none (no result: YopH PTP inh)
CN1C(=O)N(C)C2(c3ccccc3)NC(=O)NC12c1ccccc1 (configuration not stated)	none
Cc1c(N2C(=O)/C(=C3/C(=O)N(C)c4ccccc43)SC2=S)c(=O)n(-c2ccccc2)n1C	none
COc1ccc2c(c1)CCc1c(C(=O)N3CCCCCC3)noc1-2	none
COCC(C)NCC(=O)NC(C)CCc1ccccc1 (configuration not stated)	none (no result: RmlCD inh 1536)
COc1ccc2cc3cc(C(=O)NCCCN4CCOCC4)oc3nc2c1	RmlCD inh 1536 51.0
CC(=O)Nc1ccc(NC(=O)C(C)Sc2nnc(-c3cccs3)o2)cc1 (configuration not stated)	none (no result: YopH PTP inh)
O=C(NC(C(=O)O)c1ccccc1)c1ccc(S(=O)(=O)N2CCOCC2)cc1 (configuration not stated)	YopH PTP inh 50.3
O=C(NC(=O)c1ccc(F)cc1F)Nc1ccc(Cl)cc1	none (no result: YopH PTP inh)
COc1ccc(N=CC2=C(Nc3ccc(OC)cc3)c3c(C)nn(-c4ccccn4)c3CC2)cc1	YopH PTP inh 50.9 (no result: RmlCD inh 1536)
N#Cc1c(N)n(CCNC(=O)c2cccs2)c2nc3ccccc3nc12	YopH PTP inh 54 (no result: RmlCD inh 1536)
COc1cc(/C=C(\C#N)c2ccccn2)ccc1OCc1ccc(Cl)cc1	none
CCOC(=O)c1nc(C)n(-c2ccc(Cl)cc2)n1	YopH PTP inh 51.9
Cc1ccc(S(=O)(=O)N2CCCC(C(=O)NCc3ccco3)C2)cc1Cl (configuration not stated)	YopH PTP inh 56.2 (no result: RmlCD inh 1536)
CC(=O)N1C(=O)/C(=C2\SC(=S)N(c3c(C)n(C)n(-c4ccccc4)c3=O)C2=O)c2ccccc21	RmlCD inh 1536 inconclusive, YopH PTP inh 99.2
S=c1[nH]nc(-c2ccccc2)n1/N=C/C=C/c1ccco1	YopH PTP inh 51
Cc1cc(=O)oc2cc(OS(C)(=O)=O)ccc12	none
COc1ccc(OC)c2[nH]c(C(=O)O)cc12	none (no result: RmlCD inh 1536)
CN1CCN(NC(=O)c2ccc(S(=O)(=O)N3CC4(C)CC3CC(C)(C)C4)cc2)CC1 (configuration not stated)	none (no result: YopH PTP inh)
CCO/C=C1/C(=O)N(c2ccc(OC)cc2)C(=O)c2ccccc21	none (no result: YopH PTP inh)
O=c1[nH]c(Nc2ccccc2)cc2ccccc12	YopH PTP inh 101
Cc1c(Cl)c(=O)oc2cc(OC(C)C)ccc12	none (no result: RmlCD inh 1536)
CCCCNC(=O)c1c(N)n(CCCOC)c2nc3ccccc3nc12	none (no result: RmlCD inh 1536)
COc1ccc(/C=C(\C#N)C(=O)OCC(=O)NCc2ccc(Cl)cc2)cc1	none
O=C1C(N2CCOCC2)=C(n2nnc3ccccc32)C(=O)c2ccccc21	YopH PTP inh 68.7 (no result: RmlCD inh 1536)
O=C(/C=C/c1ccccc1Cl)NC(=S)Nc1ccccc1C(=O)NC1CCCCC1	none
COC(=O)/C(=C/Nc1cccc2ccccc12)[N+](=O)[O-]	RmlCD inh 1536 100
CSc1nc(C)cc(OCC(=O)N/N=C/c2ccccc2O)n1	none (no result: RmlCD inh 1536)
COc1cccc(/C=N/NC(=O)CN(CCc2ccccc2)S(=O)(=O)c2ccc(NC(C)=O)cc2)c1	none (no result: RmlCD inh 1536)
CC(C)(C)c1ccc(SCCc2ccccn2)cc1	none (no result: YopH PTP inh)
COc1cc(CNc2ccc(N3CCCC3)cc2)cc(Cl)c1OC	none (no result: YopH PTP inh)
CC(C)CCNC(=O)C(CC(C)C)N(Cc1ccc2c(c1)OCO2)C(=O)c1snc(C(N)=O)c1N (configuration not stated)	none (no result: YopH PTP inh)
O=C(NC1CCCC1)C1CCCN1S(=O)(=O)c1cccc2cccnc12 (configuration not stated)	none
COc1ccc(N2CCN(Cc3cc(=O)oc4cc(-c5ccccc5)c(O)cc34)CC2)cc1	none (no result: RmlCD inh 1536)
CCc1ccc(S(=O)(=O)/N=C2\C=CC(=O)c3ccccc32)cc1	none (no result: YopH PTP inh)
N[C@@H](C(=O)N[C@@H]1C(=O)N2C(C(=O)O)=C(Cl)CS[C@H]12)c1ccccc1	YopH PTP inh 97.1 (no result: RmlCD inh 1536)
c1ccc(-c2csc3ncnc(NCCCN4CCOCC4)c23)cc1	YopH PTP inh 50.9 (no result: RmlCD inh 1536)
CCn1nnnc1-c1ccc(OC)c(S(=O)(=O)Nc2ccc(C(=O)OC)cc2)c1	none
Cc1ccc(N2C(=O)[C@@H]3[C@H](C2=O)C2c4ccccc4C=CN2[C@@H]3C(=O)c2ccco2)cc1 (some centres not stated)	YopH PTP inh 92
COc1ccc(-c2cc(C(=O)O)c3c(C)nn(-c4ccccn4)c3n2)cc1	none (no result: RmlCD inh 1536)
CN1N=C2c3ccccc3CCCC2C1c1ccc(F)cc1 (configuration not stated)	none (no result: YopH PTP inh)
Cc1c(CN(C)C)c2c(n1C)C(=O)c1ccc(Br)cc1-2	none
O=C(O)/C(=C\C(=O)c1ccccc1)Nc1ccccc1	none (no result: YopH PTP inh)
CC(C)CCNC(=O)NC(=O)COC(=O)CNC(=O)C1CCCCC1	none (no result: YopH PTP inh)
Cn1c(SCC(=O)n2c3c(c4ccccc42)CCCC3)nnc1-c1ccccc1	none (no result: RmlCD inh 1536)
Cc1cccn2c(=O)c3cc(C(=O)NCC4CCCO4)c(=N)n(CCN4CCOCC4)c3nc12 (configuration not stated)	none (no result: RmlCD inh 1536)

Screening results as filed in PubChem.
